A selection: hits, their analogues and other compounds. The true share with any hit is near 7.5%.
NPC1 prom act = activates the NPC1 promoter. Huh7 NPC1 promoter luciferase reporter, 24 h. Potency, µM (doses to about 9.22 µM), most hits filed as activators. hit rate 2.4% among 320,000. AID 485313; further: nearly all actives have a fitted effect of over 60% in size
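Huh7 cells stably carrying NPC1 promoter–luciferase, plated in Opti-MEM with 10% FBS for 2 h, were exposed to compound in DMSO for 24 h at 37 °C; luciferase reagent was added for 10 min and luminescence read.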
Luc counter = Kinase-Glo luciferase inhibition (counter-screen) | Q27757 | Kinase-Glo luciferase, ATP luminescence, 8 min | Potency, µM (titrated, usually from 38.3 µM), usual class: inhibitors | AID 1379 | hit rate 0.28% among 200,000; further: nearly all actives have a fitted effect of over 60% in size
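Substrate mix (final 50 mM imidazole pH 7.2, 50 mM KCl, 7 mM MgCl2, 10 uM ATP, 0.01% Tween 20, 0.05% BSA) plus pin-tool compound, then Kinase-Glo detection mix; 8 min ambient, luminescence read.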
ELG1 genotox = inducers of genotoxicity in HEK293T ELG1-luciferase cells; HEK293T ELG1-luciferase reporter, luminescence, 16 h; Potency, µM (doses to about 46 µM), hits mostly activators; hit rate 1.3% among 330,000; further: nearly all actives have a fitted effect of over 60% in size
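16 hr compound incubation (37 °C, 5% CO2) of HEK293T cells carrying luciferase-tagged ELG1; luciferase then measured by ONE-Glo luminescence after 30 min at RT.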
FLuc modulator = firefly luciferase modulation, counter-screen for miR-21 project | hit rate 6.9% among 360,000 | purified FLuc, Km substrates, luminescence inhibition | Potency, µM (highest dose often 57.5 µM), hits mostly inhibitors | P08659; further: nearly all actives have a fitted effect of over 55% in size
Target sequence (P08659 whole entry, looked up): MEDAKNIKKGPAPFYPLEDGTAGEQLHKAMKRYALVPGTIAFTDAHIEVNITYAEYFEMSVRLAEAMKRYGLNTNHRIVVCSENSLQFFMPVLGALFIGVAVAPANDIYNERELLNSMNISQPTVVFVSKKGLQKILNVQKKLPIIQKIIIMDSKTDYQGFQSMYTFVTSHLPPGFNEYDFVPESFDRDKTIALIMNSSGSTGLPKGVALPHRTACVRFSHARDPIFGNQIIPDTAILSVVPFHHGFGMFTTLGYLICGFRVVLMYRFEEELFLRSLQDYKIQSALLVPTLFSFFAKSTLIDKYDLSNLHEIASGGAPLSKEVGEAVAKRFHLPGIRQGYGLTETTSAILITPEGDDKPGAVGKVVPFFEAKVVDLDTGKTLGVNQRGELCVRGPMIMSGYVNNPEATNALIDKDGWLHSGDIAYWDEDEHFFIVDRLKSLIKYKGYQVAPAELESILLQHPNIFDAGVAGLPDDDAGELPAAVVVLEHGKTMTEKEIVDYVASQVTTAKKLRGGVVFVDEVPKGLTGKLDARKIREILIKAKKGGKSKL
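Biochemical qHTS of compounds, final roughly 60 µM downward over six points, against 10 nM purified firefly luciferase using Km concentrations of substrates (10 uM D-luciferin, 10 uM ATP) in Tris acetate pH 7.5 buffer; luminescence output.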
Rab9 promoter act = Rab9 promoter activation; Huh7 Rab9 promoter-luciferase reporter, luminescence, 24 h; Potency, µM (top dose mostly 9.22 µM), usual class: activators; hit rate 2.8% among 320,000; further: nearly all actives have a fitted effect of over 60% in size
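Luciferase signal after 10 min detection reagent at ambient indicates Rab9 promoter upregulation; stably transfected Huh7 cells were treated 24 h with compound in DMSO at 37 °C, 5% CO2.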
SMN2 splice enh = enhancers of SMN2 splice variant expression; HEK293 SMN2-luciferase splicing reporter, luminescence, 30-36 h; Potency, µM (top dose mostly 46.1 µM), actives largely listed as activators; hit rate 2.8% among 210,000; further: nearly all actives have a fitted effect of over 55% in size
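HEK293 cells carry an SMN2 minigene-luciferase reporter in which exon 7 inclusion puts luciferase in frame. Cells were seeded at 2000 cells/well, attached for 10-12 hours, then exposed to compounds for 30-36 hours at 37C before ONE-Glo luminescence.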
A number is an active result; n = inactive; u = inconclusive; x = not tested or not shown; [ ] = dose if it differs, or a comment. The call rests on the fitted dose curve; in most records, active means well fitted curve in the direction sought with a large enough effect; inconclusive means small, poorly fitted or top-dose-only effect, or another doubt; inactive means no such curve, though single readings can be large; an effect the other way counts as inactive or inconclusive.

SMILES	NPC1 prom act	Luc counter	ELG1 genotox	FLuc modulator	Rab9 promoter act	SMN2 splice enh
CCN(CC)CCNC(=O)C(=O)Nc1cc2c3c(c1)CCC(=O)N3CCC2	n	x	n	n	n	x
Cc1cnc(C(=O)OCC(=O)Nc2ccc(OCc3ccccc3)cc2)cn1	2.8µM	x	u	u	2.5µM	x
O=c1c(C(c2ccccc2)c2c(O)sc3ccccc3c2=O)c(O)sc2ccccc12	n	n	n	12µM	n	n
CCN(CC)S(=O)(=O)c1cc(C(=O)Nc2cc(C)[nH]n2)ccc1Cl	2.2µM	x	u	8.5µM	2.5µM	x
Cc1ccc(NC(=O)C2Cc3ccccc3O/C2=N\O)cc1C (stereo unspecified)	n	x	u	n	u	x
CCOc1ccc(-c2cccc(NC(=O)COc3ccc(Cl)cc3)c2)nn1	n	x	n	13µM	n	x
Cc1ccc(C(=O)CNc2ccc(C)c(Cl)c2)cc1	n	n	u	u	n	n
CS(=O)(=O)c1ncc(Cl)c(C(=O)Nc2ccc(N3CCOCC3)cc2)n1	n	n	u	12µM	n	n
Cc1ccc(-c2cn3ccc(C)cc3n2)cc1	x	x	x	0.15µM	x	0.25µM
Cc1ccc(OCCN2C(=O)c3ccccc3C2=O)cc1	n	n	u	u	n	n
CCCCN1C(C)=CC(=C2C(=O)c3ccccc3C2=O)C=C1C	0.501µM	u	0.82µM	1.51µM	0.398µM	n
Cc1cccc2cc(/C=C3\N=C(c4ccccc4)OC3=O)c(N3CCOCC3)nc12	n	n	n	n	n	n
O=C1CCCc2cc(S(=O)(=O)NCC3CCC(C(=O)Nc4ccccc4F)CC3)ccc2N1 (stereo unspecified)	x	x	x	n	x	x
O=C(CN1CCCCC1)N/N=C/c1ccc(Cl)cc1	n	x	n	n	n	x
COc1ccc(S(=O)(=O)c2c(Nc3c(C)cccc3C)sc(C(=O)c3ccc(F)cc3)c2N)cc1	x	x	x	n	x	x
CCOC(=O)c1ccc(N/C=C/C(=O)c2ccc(OC)cc2)cc1	n	n	n	n	n	n
C/C(=N/NC(=O)c1ccc(C)s1)c1cccc(NC(=O)COc2ccc(Cl)cc2Cl)c1	0.56µM	n	n	2.1µM	0.5µM	n
CN(C(=O)CSc1nc2ccc(NC(=O)COc3ccc(F)cc3)cc2s1)c1ccccc1	x	x	x	n	x	x
N#Cc1c(NC(=O)c2cnccn2)sc2c1CCCC2	n	n	u	6.01µM	u	10µM
CCCCCSc1nnc(-c2ccc(Br)cc2)o1	x	x	x	12µM	x	n
CC1=Nc2ccccc2/C1=C\c1nc(-c2ccccc2)oc1O	n	n	n	17µM	n	n
COc1ccc(C(=O)/C=C/Nc2ccc(S(=O)(=O)Nc3ncccn3)cc2)cc1	n	n	n	u	n	n
Cc1ccc(Nc2nc(-c3ccc(F)cc3)cs2)nc1	3.55µM	x	u	4.26µM	3.98µM	x
O=C(CSc1ccc(-c2cccs2)nn1)Nc1cccc(F)c1	x	x	x	24µM	x	x
COc1cccc(-c2nn(-c3ccc(C)cc3)cc2C(=O)N2CCc3cc(OC)c(OC)cc3C2)c1	n	x	n	5.4µM	n	x
SMILES	NPC1 prom act	Luc counter	ELG1 genotox	FLuc modulator	Rab9 promoter act	SMN2 splice enh
COC(=O)Cc1ccc(NC(=S)Nc2ccccn2)cc1	n	n	n	21µM	u	x
CCOc1ccc(S(=O)(=O)Nc2nc3ccccc3nc2Nc2ccc(OC)cc2)cc1	x	x	x	13µM	x	n
Fc1cccc(F)c1/C=C/c1ccc2ccccc2n1	u	x	0.58µM	0.27µM	4µM	x
COc1ccccc1C(=O)Nc1ccc(C(=O)OCc2cc(=O)n3nc(C)sc3n2)cc1	x	x	x	n	x	x
COC(=O)c1ccc(NC(=O)Cn2nnc3ccccc32)cc1	3.5µM	n	16µM	4.3µM	2.8µM	13µM
CCc1nn(CC(=O)N2CCCCC2)c(=O)c2cc3sccc3n12	x	x	x	n	x	n
CCOc1c(O)ccc(/C=C2\SC(=S)NC2=O)c1[N+](=O)[O-]	n	n	n	13µM	n	n
C/C(=N/Nc1nc(-c2ccccc2)cc(-c2ccccc2)n1)c1ccc(N)cc1	n	n	n	5.4µM	n	u
Cc1ccc2nc(-c3ccccc3)cc(C(=O)N3CCN(c4ccccc4O)CC3)c2c1	n	x	n	13µM	n	x
O=C(CSc1nnc(-c2ccccc2Br)n1-c1ccccc1)c1ccc(F)cc1	x	x	x	n	x	n
Cc1ccc(CNC(=O)c2ccc(CSCc3ccc(Cl)cc3)o2)cc1	x	x	x	n	x	x
COc1ccc(OC)c(/C=C(/C#N)c2nc(-c3ccc(-c4ccccc4)cc3)cs2)c1	x	x	x	n	x	n
O=C(Nc1ccc(Cl)cn1)c1cccc(S(=O)(=O)N2CCCCC2)c1	n	x	n	n	n	x
CCCCOc1ccc(C(=O)NCC(=O)N2CC(C)CC(C)C2)cc1 (stereo unspecified)	n	x	n	n	n	x
COc1ccc2cc3cc(C(=O)N4CCN(C5CCCCC5)CC4)oc3nc2c1	n	x	n	n	n	x
CCOc1ccc(CNC(=O)CCS(=O)(=O)c2cc3c(cc2Cl)NC(=O)CO3)cc1OC	x	x	x	n	x	x
Cc1ccc(-c2cc(C(=O)Nc3ccc(S(=O)(=O)Nc4ncccn4)cc3)[nH]n2)c(O)c1C	n	x	n	4.8µM	n	x
COc1ccc(NC(=O)c2c(NC(=O)C(F)(F)F)sc3c2CCCCC3)cc1	x	x	x	13µM	x	n
NC(=O)N/N=C/c1cn(-c2ccccc2)nc1-c1cccs1	u	u	u	2.13µM	u	17.8µM
COC(=O)c1ccc(NC(=O)CSc2nc3ccccc3c(=O)[nH]2)cc1	n	n	u	n	n	n
COc1ccc(/C=N/NC(=O)c2cccc(COCC(F)(F)C(F)F)c2)cc1	n	n	n	5.4µM	n	n
COc1ccc2c(CNCCc3ccccc3)c(C(=O)O)n(Cc3cccc(F)c3)c2c1	x	x	x	n	x	x
Cc1cc(/C=N/Nc2ccc([N+](=O)[O-])cn2)c(C)n1-c1ccc(C(=O)O)cc1	n	n	n	u	n	n
O=C(CNC(=O)c1ccc(Br)cc1)c1ccccc1	2.8µM	x	u	4.8µM	2µM	x
CCNC(=S)NNC(=O)c1cc(-c2ccccc2C)nc2ccccc12	n	n	n	17µM	n	n
SMILES	NPC1 prom act	Luc counter	ELG1 genotox	FLuc modulator	Rab9 promoter act	SMN2 splice enh
CN(C(=O)/C=C/c1ccc2c(c1)OCO2)c1ccccc1	u	n	n	u	u	u
COCCn1c(C)cc(C(=O)CSc2nc(C)c(C)c(C)n2)c1C	n	n	n	n	n	n
O=c1c2ccccc2nnn1CSc1nnc(-c2ccc3c(c2)OCO3)o1	u	n	u	6.7µM	u	u
O=C(c1cc(-c2ccc(O)cc2)on1)N1CCN(c2ccc(F)cc2)CC1	n	x	n	u	n	x
COc1ccc(C(=O)n2nc(C)cc2Nc2ccccc2)cc1	n	n	23µM	11µM	n	n
CC(/C=C/c1ccco1)=N\NC(=O)c1cc(C)[nH]n1	n	n	n	n	n	n
COc1cc(C)ccc1OCc1cc(C(=O)N2CCC(c3ccc(F)cc3)C2)no1 (stereo unspecified)	2.2µM	x	u	7.6µM	2.2µM	x
COc1ccc(-c2noc(CCC(=O)NCc3ccc(OC)cc3OC)n2)cc1	x	x	x	n	x	n
O=C(Cn1nnc2ccccc21)Nc1ccc([N+](=O)[O-])cc1	n	x	n	n	n	x
CCn1cc(C(=O)NCCN(CC(C)C)CC(C)C)c(=O)c2cc(S(=O)(=O)N(C)C3CCCCC3)ccc21	x	x	x	n	x	n
Cc1ccc(C2=NN=C(NC(=O)C(F)(F)F)SC2)cc1	1.41µM	n	u	16.9µM	0.794µM	x
CCOc1ccccc1NC(=O)Nc1cc2c(cc1N1CCCCC1)n(CC)c(=O)n2CC	x	x	x	n	x	x

Screens (PubChem BioAssay)
